High-throughput results deposited in PubChem BioAssay by several laboratories.
Hits are enriched below; roughly 4.2% of the tested compounds scored in any of these assays.
tim23-1 inh: growth inhibitors of tim23-1 mutant yeast, primary screen, luminescence, uHTS. 1.3% of 330,000 active. inhibition, % at 20 µM. S. cerevisiae tim23-1 growth, BacTiter-Glo luminescence, 24 h;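 active = growth inhibition of the mutant yeast at or above 50%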;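 also: temperature-sensitive mutant grown at 25 °C; plate controls were DMSO-treated mutant yeast for no effect and medium wells lacking yeast for full effect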
V-ATPase pHluor: regulators of yeast V-ATPase proton pumping, primary screen, pHLuorin cytosolic pH fluorescence | S. cerevisiae | response, % at 10 µM | 0.37% of 350,000 active; in the data active = response mostly above about 7.3%, no sharp cut-off; inactive = mostly below about 5.4%; also: actives read high
tim10-1 inh: growth inhibitors of tim10-1 mutant yeast, primary screen, luminescence, uHTS. S. cerevisiae tim10-1 ts strain growth, BacTiter-Glo, 24 h. inhibition, % at 20 µM. 2.2% of 330,000 active. AID 463190, 2010;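 active = inhibition of at least 40%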;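 also: mutant grown at 25 °C; 0% = DMSO wells with yeast and 100% = wells holding no yeast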
NLRP3 yeast inh: NALP3 inflammasome inhibitors in reconstituted yeast, primary screen, luminescence, uHTS | Yeast reconstituted NLRP3/ASC/caspase-1, beta-gal luminescence, 24 h | inhibition, % at 10 µM | 0.39% of 330,000 active | AID 2825, 2010;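 active = inhibition of 50% or more; inactive = inhibition below 50%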;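 also: plate controls were induced DMSO wells for no effect and uninduced yeast grown without galactose for full effect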
TIM10 inh: growth inhibitors of isogenic TIM10 control yeast, primary screen, counter-screen for tim10-1 yeast inhibitor project, luminescence, uHTS | S. cerevisiae TIM10 strain growth, BacTiter-Glo luminescence, 24 h | inhibition, % at 10 µM | 1.4% of 330,000 active;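 active = inhibition of 40% or more at the single tested concentration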;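 also: wild-type TIM10 isogenic control strain grown at permissive 25 °C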
NALP1 yeast inh: NALP1 inflammasome inhibitors in reconstituted yeast, colorimetric, S. cerevisiae, triplicate retest; S. cerevisiae NALP1/ASC/caspase-1 growth, X-gal OD620, 72 h; inhibition, % at 10 µM; 0.61% of 280,000 active; AID 2071, 2009; in the data active = inhibition mostly above about 24%, no sharp cut-off; inactive = mostly below about 32%
tim10-1 confirm: growth inhibitors of tim10-1 mutant yeast, confirmation, single concentration, luminescence, S. cerevisiae; shares compounds with tim10-1 inh; S. cerevisiae tim10-1 ts strain growth, BacTiter-Glo, 24 h; inhibition, % at 20 µM; 56% of 7,400 active;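 active = inhibition of yeast growth at or above a set limit in either of two repeat tests at 20 µM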;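 also: tim10-1 mutant grown at permissive 25 °C to find synthetic lethal compounds; 0% = DMSO yeast wells and 100% = medium wells without yeast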
Numbers without * were called inactive; x = no result given.

SMILES	tim23-1 inh	V-ATPase pHluor	tim10-1 inh	NLRP3 yeast inh	TIM10 inh	NALP1 yeast inh	tim10-1 confirm
COc1ccc(C2(O)CC3CCC(C2)N3c2cc(C)nc(-c3ccccc3)n2)cc1 (centres undefined)	31	-1	42*	-4	33	6	32*
O=C(c1ccc(Cl)cc1)n1c(NCc2ccccc2)n[nH]c1=S	-2	0	7	1	4	20	x
CCOC(=O)[C@H]1[C@H]2COc3cc(OC)ccc3[C@@H]2N2C(=O)N(c3ccc(Cl)cc3)C(=O)[C@@]12C	43	-2	33	-4	5	16	x
CNCc1cc(Br)c(OCC(=O)Nc2ccccc2OC)c(OC)c1	9	3	8	22	9	4	x
COc1cccc(CNC(=O)c2ccc3c(c2)S(=O)(=O)N=C2CCCCCN23)c1	4	2	2	2	0	3	x
Cc1ccn2c(NCc3ccccc3)c(-c3cccs3)nc2c1	46	1	46*	11	29	-7	30
COC(=O)c1ccc(OCC(O)CNCC(c2ccc(OC)cc2)N(C)C)c(OC)c1 (centres undefined)	9	-1	-17	16	-1	10	x
CC(=O)c1cccc(NC(=O)NNC(=O)CCC(=O)Nc2ccc(C)c(C)c2)c1	-10	0	-7	10	-1	10	x
Cc1ccc(-n2nnnc2-c2cnn(-c3ccc(F)cc3)c2C(F)(F)F)cc1	28	4	41*	5	6	-56	3
O=C(Oc1cccc2ccccc12)c1cc(Cl)nc2ccccc12	24	9	18	12	16	18	x
Cc1ccc2sc(N(CCN(C)C)C(=O)c3ccc(S(=O)(=O)N4CC(C)OC(C)C4)cc3)nc2c1C (centres undefined)	26	0	40*	11	29	-2	24
COc1ccc2[nH]cc(CCNC(=O)c3ccco3)c2c1	-4	-4	-2	8	5	x	x
O=C(C1CCC1)N1CCCc2cc(S(=O)(=O)N3CCN(c4ccccc4)CC3)ccc21	44	9	46*	2	13	8	35*
CCCCCCC(=O)N(O)C1CC(=O)N(c2ccc(C)cc2)C1=O (centres undefined)	29	-4	71*	-1	37	2	44*
COc1c(C(=O)NC(=S)Nc2nnn(C)n2)cc2ccccc2c1Br	-4	-1	2	7	-12	35	x
c1csc(-c2nnc(Cc3cccc4ccccc34)o2)c1	26	-2	45*	12	6	-56	22
COc1ccccc1NC(=O)c1ccccc1NC(=O)c1cccs1	26	4	12	34	6	12	x
Cc1cc(C)n(C(N)=NC(=O)c2ccccc2)n1	x	0	x	x	x	x	x
O=[N+]([O-])c1c(NCCCO)cc(Sc2nc3ccccc3s2)c2nonc12	30	0	85*	18	11	22	85*
C/C(=N\NC(=S)Nc1ccc(C)cc1)c1cccc(N)c1	1	-2	42*	7	36	0	21
COCCCNC(=O)c1ccc2c(c1)OCO2	-11	-5	4	11	10	12	x
O=[N+]([O-])c1ccccc1-c1cc(-c2cc(Cl)ccc2O)n[nH]1	x	-2	x	x	x	14	x
Cc1cc(C(=O)NNC(=O)[C@H](C)NC(=O)c2ccc(Br)cc2)c(C)o1	-3	-1	-9	0	5	x	x
O=C(c1ccco1)N1CCN=C1SCc1cccnc1	5	0	12	12	3	12	x
COc1ccc(CCNC(=O)c2ccc(OCC(=O)N3CCOCC3)c(OC)c2)cc1	15	0	7	4	17	x	x
SMILES	tim23-1 inh	V-ATPase pHluor	tim10-1 inh	NLRP3 yeast inh	TIM10 inh	NALP1 yeast inh	tim10-1 confirm
CC(OC(=O)c1nn(C)c(=O)c2ccccc12)C(=O)Nc1ccc(S(N)(=O)=O)cc1 (centres undefined)	11	3	1	10	6	x	x
Cc1cc(C)c2nc(N(CCN(C)C)C(=O)c3ccc4ccccc4c3)sc2c1	22	-2	38	12	25	22	x
Cc1ccc(/C(N)=N/OC(=O)CN(C)S(=O)(=O)c2ccc(C)cc2)cc1	32	-3	47*	35	12	-2	20
CCCC(=O)NC(c1ccco1)c1cc(Cl)c2cccnc2c1O (centres undefined)	48	-1	50*	1	21	1	24
O=C(c1ccco1)N1CCN=C1SCc1ccccc1F	27	-1	44*	16	16	-28	16
Cc1ccc(S(=O)(=O)N2CN(Cc3ccco3)c3nc4ccccc4nc32)cc1	29	2	22	-14	24	11	x
O=C(c1cc(-c2ccccn2)nc2ccc(Cl)cc12)N1CCN(CCc2ccccc2)CC1	19	3	25	17	22	-10	x
COc1ccc(-c2cc3nc4c(c(N5CCC6(CC5)OCCO6)n3n2)CCC4)cc1	40	2	47*	21	32	8	33*
Cc1ccc(-n2nc(-c3cccs3)cc2C(=O)NCC2CCCO2)c(C)c1 (centres undefined)	7	0	41*	5	37	38	28
Clc1ccc2ncc(-c3nnnn3-c3ccccc3)c(-c3ccccc3)c2c1	48	3	44*	8	30	11	36*
COc1ccccc1-n1cc(-c2ccccc2)c2c(=S)nc[nH]c21	41	-1	48*	10	31	-27	14
CC(=O)N(C(C)=O)C1=C(C#N)C2(CCCCC2)Cc2ccccc21	50	-2	47*	16	34	15	34*
CCc1ccccc1NC(=O)CCc1c(C)nn(-c2ccc(N3CCOCC3)nn2)c1C	10	2	62*	10	12	7	-9
O=C(c1ccco1)N1N=C(c2cccs2)CC1c1ccco1 (centres undefined)	37	-5	41*	-10	20	2	10
O=C(CC1C(=O)N(c2ccccc2)C(=S)N1c1ccccc1)c1ccc(Br)cc1 (centres undefined)	24	3	33	10	35	35	x
Cc1ccn2cc(-c3cccc(S(=O)(=O)N4CCCC4)c3)nc2c1	27	-2	50*	-76	9	-26	-7
COC(=O)CS(=O)(=O)c1nnc([C@H](Cc2ccccc2)NC(=O)OC(C)(C)C)o1	23	0	44*	13	18	13	38*
Cn1c(CNC(=O)c2ccco2)nnc1SCCOc1ccccc1	-11	-2	9	1	-2	3	x
O=[N+]([O-])c1cc(/C=N/O)ccc1Oc1cccc(Cl)c1	41	3	61*	28	26	20	55*
C/C(=N\OC(=O)c1ccc(Cl)c(Cl)c1)c1sc(C)nc1C	17	-3	21	2	13	-1	x
COc1ccccc1NC(=O)c1cc(S(=O)(=O)NC2CCCC2)ccc1F	20	4	48*	-30	22	-3	9
Cc1n[nH]c(=S)n1/N=C/c1ccccc1OCc1ccc(Cl)cc1	4	6	28	25	32	-5	x
